Structures are written as SMILES.

The experiment concerns Drosophila S2 cl14 SmoIP sensor cells. The experiment is described as follows: normalized SmoIP GFP fluorescence (untreated unstimulated = 0%, untreated Hh-stimulated = 100%); higher = more Smo activation sensor fluorescence. As to conditions: compound concentration: 2 uM, 24 h.
Where [1] appears, read: stimulation: Hh conditioned medium (+Hh).
Setting [2] is: stimulation: mock conditioned medium (-Hh).
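Also: flow cytometry read-out as median GFP intensity of gated cells, compounds added 30 min before Hh-conditioned or mock medium, mock-treated cells serving as unstimulated baseline.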

Take `COc1ccc(C2=N[C@@H](c3ccc(Cl)cc3)[C@@H](c3ccc(Cl)cc3)N2C(=O)N2CCNC(=O)C2)c(OC(C)C)c1` [Nutlin-3]: the “normalized SmoIP GFP fluorescence” value was found to be 90.4% under setting [1] and 2.11% under setting [2].

With `Cc1ccccc1C(C(=O)NC1CCCCC1)N(C(=O)Cn1ccnc1C)c1cccc(F)c1` (centres undefined), the “normalized SmoIP GFP fluorescence” value reads like this: under setting [1], 111%; under setting [2], -1.97%.

Take `O=C1NC(=O)/C(=C/c2ccc3c(c2)OC(F)(F)O3)S1`: the “normalized SmoIP GFP fluorescence” value turned out to be 114% under setting [1] and 7.01% under setting [2].

As for `Cn1cncc1[C@@](N)(c1ccc(Cl)cc1)c1ccc2c(c1)c(-c1cccc(Cl)c1)cc(=O)n2C`, the “normalized SmoIP GFP fluorescence” value reads like this: under setting [1], 141%; under setting [2], 43.9%.

Turning to `Cc1c(Cl)cccc1Nc1ccccc1C(=O)O` [tolfenamic-acid], the “normalized SmoIP GFP fluorescence” value is 88.3% under setting [1] and -15.3% under setting [2].

On to `CN(C)C(=O)Nc1cccc(-c2ccc(N(C)C)cc2)c1` [atglistatin], for which the “normalized SmoIP GFP fluorescence” value is 130% under setting [1] and 18.1% under setting [2].

Regarding `FC(F)(F)c1ccc(/C=C/c2nc(COc3ccc(CCCCn4ccnn4)cc3)co2)cc1` [Mubritinib-TAK-165], the “normalized SmoIP GFP fluorescence” value under setting [1] stood at 149% and the “normalized SmoIP GFP fluorescence” value under setting [2] was -0.747%.

For the molecule `CC(C)c1cc(-c2n[nH]c(=O)n2-c2ccc3c(ccn3C)c2)c(O)cc1O` [ganetespib-sta-9090], the “normalized SmoIP GFP fluorescence” value is, setting by setting: under setting [1], 103%; under setting [2], -1.56%.

On to `CNCc1cc(-c2ccccc2F)n(S(=O)(=O)c2cccnc2)c1`, for which the “normalized SmoIP GFP fluorescence” value is 126% under setting [1] and -15.1% under setting [2].

As to `CN(C)Cc1ccc(-c2nc3cccc4c3n2CCNC4=O)cc1`, the “normalized SmoIP GFP fluorescence” value reads like this: under setting [1], 120%; under setting [2], -14.3%.

As to `Cc1ccc(Sc2ccccc2N2CCNCC2)c(C)c1`, the “normalized SmoIP GFP fluorescence” value by setting is: under setting [1], 169%; under setting [2], -11.4%.

With `COc1ccc2cc(CCC(C)=O)ccc2c1` [nabumetone], the “normalized SmoIP GFP fluorescence” value was 103% under setting [1] and -2.2% under setting [2].

The record behind these values is the supplement of paper PMC5662767.
